Measurements reported in PubChem BioAssay (NCATS).
Records with an inconclusive call do not appear. Activity calls are given as the source filed them. Calls come from the whole dose curve; as a rule, active = well fitted curve in the direction sought with a large enough effect; inconclusive = small, poorly fitted or top-dose-only effect, or another doubt; inactive = no such curve, though single readings can be large; an effect the other way counts as inactive or inconclusive.

Assays:
[1] = biological target: Glutathione peroxidase 1 (Homo sapiens) (UniProt P07203); assay: Primary qHTS Assay for Inhibitors of Recombinant Selenoprotein Glutathione Peroxidase 1 (GPX1) (AID 1845191); note: nearly all actives have a fitted effect of over 65% in size; for activity, negative = inhibition: % is set by controls: 0 for no effect and ±100 for the full control effect
Sequence of Glutathione peroxidase 1 (Homo sapiens) (P07203 whole entry, looked up): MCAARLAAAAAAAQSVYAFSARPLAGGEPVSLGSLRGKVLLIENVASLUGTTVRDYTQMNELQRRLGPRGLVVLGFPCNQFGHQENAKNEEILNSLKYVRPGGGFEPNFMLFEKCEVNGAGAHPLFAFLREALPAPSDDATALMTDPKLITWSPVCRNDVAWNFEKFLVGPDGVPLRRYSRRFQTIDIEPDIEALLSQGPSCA
In short: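 NADPH consumption tracked by fluorescence at 340/450 nm between t=0 and t=15 min, room temperature. Final mix: 10 nM GPX1, 100 nM glutathione reductase, 1 mM GSH, 0.5 mM NADPH, 0.5 mM cumene hydroperoxide, 0.01% BSA; 30 min compound–enzyme preincubation.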

[2] = biological target: Phospholipid hydroperoxide glutathione peroxidase GPX4 (Homo sapiens) (UniProt P36969); assay: Primary qHTS Assay for Inhibitors of Recombinant Selenoprotein Glutathione Peroxidase 4 (GPX4) (AID 1845192); note: nearly all actives have a fitted effect of over 65% in size; for activity change, negative = inhibition: series mostly up to about 50 µM; % is set by controls: 0 for no effect and ±100 for the full control effect
Sequence of Phospholipid hydroperoxide glutathione peroxidase GPX4 (Homo sapiens) (P36969 whole entry, looked up): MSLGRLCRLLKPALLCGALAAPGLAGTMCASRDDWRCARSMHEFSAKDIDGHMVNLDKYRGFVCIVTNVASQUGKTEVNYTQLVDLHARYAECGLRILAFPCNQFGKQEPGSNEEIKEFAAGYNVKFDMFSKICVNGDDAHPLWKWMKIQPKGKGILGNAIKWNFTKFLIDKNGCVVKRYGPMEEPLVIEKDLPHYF
In short: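 NADPH consumption followed by fluorescence at 340/450 nm, t=0 and after 15 min at room temperature. Reaction started with cumene hydroperoxide (0.5 mM final) after 30 min compound–GPX4 preincubation; final 200 nM GPX4, 100 nM GR, 1 mM GSH, 0.5 mM NADPH.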

[3] = biological target: Luciferin 4-monooxygenase (Photinus pyralis) (UniProt P08659); assay: Primary firefly luciferase (FLuc) qHTS assay for identification of artifact compounds. (AID 1845220); note: nearly all actives have a fitted effect of over 60% in size;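 for activity change, negative = inhibition: series mostly up to about 54 µM; plate controls were DMSO vehicle for no effect and no enzyme for full effect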
In short: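 FLuc 10 nM; luciferin 10 uM; ATP 10 uM; Tris-acetate pH 7.6, Mg-acetate 10 mM; 15 min RT preincubation; 5 min reaction; luminescence.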

[4] = Primary fluorescence-based thiol-reactive (MSTI) qHTS assay for identification of artifact compounds. (AID 1845221);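 note: series mostly up to about 54 µM; thiol-reactive compounds lower the probe fluorescence signal; nearly all actives have a fitted effect of over 65% in size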
In short: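 Compounds were incubated 1 h at room temperature in the dark with the MSTI probe (4 uM) in PBS pH 7.4, 2% DMSO. Signals were normalized between Acetyl-MSTI and MSTI.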

[5] = system: Nanoluciferase (engineered Oplophorus gracilirostris luciferase); assay: Primary Nanoluciferase (NLuc) qHTS assay for identification of artifact compounds. (AID 1845222);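 note: NLuc secreted into diluted conditioned medium of S16 cells; series mostly up to about 54 µM; 0% = DMSO and -100% = no enzyme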
In short: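 NLuc from S16 cell medium (1:55) plus test compounds, 15 min, room temperature. Luminescence after Nano-Glo (1:100) addition, 5 min.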

[6] = Primary redox qHTS assay for identification of artifact compounds. (AID 1845223);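 note: 0% = DMSO and 100% = reference compound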
In short: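 Redox-cycling detection via DTT (250 uM final) oxidation coupled to Amplex Red (25 uM)/HRP (250 mU/mL) in HBSS. 15 min preincubation plus 30 min after DTT, room temperature. Ex/Em 525/598 nm; 4-parameter Hill fit against DMSO and 10 uM DA3003.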

O=C(C(Cc1cccc(C(F)(F)F)c1)NS(=O)(=O)c1cc(F)c2c(c1)CCNC2)N1CCCC1 (stereo not drawn)
inactive: Potency [1] | Potency [2] | Potency [3] | Potency [4] | Potency [5] | Potency [6]

CC(=O)CC(=O)Nc1ccc(Cl)c(C(F)(F)F)c1
inactive: Potency [1] | Potency [2] | Potency [3] | Potency [4] | Potency [5] | Potency [6]

COC(=O)c1cc(Br)cnc1N1CCC(NC2CCCCC2)C(O)C1 (stereo not drawn)
inactive: Potency [1] | Potency [2] | Potency [3] | Potency [4] | Potency [5] | Potency [6]

CCN(CC)C(=O)c1ccc(Nc2nc(OCC3CCCCC3)c3[nH]cnc3n2)cc1
inactive: Potency [1] | Potency [2] | Potency [3] | Potency [4] | Potency [5] | Potency [6]

C=C1CC[C@@H]2[C@](C)(CO)[C@H](O)CC[C@@]2(C)[C@@H]1CC(=O)C1=CCOC1=O
inactive: Potency [1] | Potency [2] | Potency [3] | Potency [4] | Potency [5] | Potency [6]

C=C1CO[C@@]2(O[C@H]3CC4C5CC=C6C[C@@H](O)C[C@@H](O[C@@H]7OC[C@H](O)[C@H](O[C@@H]8OC[C@@H](O)[C@H](O)[C@H]8O)[C@H]7O[C@@H]7O[C@@H](C)[C@H](OC(C)=O)[C@@H](OC(C)=O)[C@H]7OC(C)=O)[C@]6(C)C5CC[C@]4(C)[C@@H]3[C@@H]2C)[C@@H](O)[C@H]1OC1OC(C)C(O)C(O)C1O (stereo partly drawn)
inactive: activity, negative = inhibition [1] 0.917% [at 9.52 µM] | outcome [2] inactive [at 9.73 µM] | outcome [3] inactive [at 11.6 µM] | activity change, negative = thiol reactive [4] 69.1% [at 11.5 µM] | activity, negative = inhibition [5] 1.51% [at 11.6 µM] | redox activity (% of DA3003) [6] 7.69% [at 11.5 µM]

O=C(NCCN1CCOCC1)c1cc2c(Oc3ccc(NC(=O)C4(C(=O)Nc5ccc(F)cc5)CC4)cc3)ccnc2[nH]1
inactive: Potency [1] | Potency [2] | Potency [3] | Potency [4] | Potency [5] | Potency [6]

O=C(CNC(=O)c1cccc(C(F)(F)F)c1)N[C@@H]1CCN(Cc2ccc(Cl)cc2)C1
inactive: Potency [1] | Potency [2] | Potency [3] | Potency [4] | Potency [5] | Potency [6]

Cc1cn(CCN2CCN(c3ccccc3-c3cc(C#N)cc(C(=O)NCCCN4CCCC4)c3)CC2)c2ccccc12
inactive: Potency [1] | Potency [2] | Potency [3] | Potency [4] | Potency [5] | Potency [6]

C=C(C)C(=O)O[C@H]1[C@H]2C(=C)C(=O)O[C@@H]2/C=C(\CO)CC/C=C(/C=O)[C@@H]1O
inactive: Potency [1] | Potency [2] | Potency [3] | Potency [4] | Potency [5] | Potency [6]

CC1=CC2/C=C(\C)CCC(O)C(=O)C(O)CC(=O)C23C(=O)NC(CC(C)C)C3C1C (stereo not drawn)
inactive: Potency [1] | Potency [2] | Potency [3] | Potency [4] | Potency [5] | Potency [6]

OC(c1ccc(-c2ccc(CN3CCN(Cc4ccncc4)CC3)cc2)c(F)c1)(C(F)(F)F)C(F)(F)F
inactive: Potency [1] | Potency [2] | Potency [3] | Potency [4] | Potency [5] | Potency [6]

CC(C)C[C@@H]1NC(=O)[C@@H](Cc2ccccc2)NC(=O)C(CCCCCC(=O)C2CO2)NC(=O)[C@@H]2CCCCN2C1=O (stereo partly drawn)
inactive: Potency [1] | Potency [2] | Potency [3] | Potency [4] | Potency [5] | Potency [6]

CCS(=O)c1nc(-c2cccc(OCc3ccccc3)c2)cc(C(F)(F)F)n1 (stereo not drawn)
inactive: Potency [1] | Potency [2] | Potency [3] | Potency [4] | Potency [5] | Potency [6]

Cc1sc2c(c1C)C(c1ccc(Cl)cc1)=N[C@H](CC(=O)NCCCCNC(=O)COc1cccc3c1C(=O)N([C@H]1CCC(=O)NC1=O)C3=O)c1nnc(C)n1-2
inactive: Potency [1] | Potency [2] | Potency [3] | Potency [4] | Potency [5] | Potency [6]

CNCCCC1(c2ccccc2)OC(C)(C)c2ccccc21 (stereo not drawn)
inactive: Potency [1] | Potency [2] | Potency [3] | Potency [4] | Potency [5] | Potency [6]

C=CCC1=C[C@]2(OC)[C@H](C)[C@@H](c3ccc4c(c3)OCO4)O[C@]2(OC)CC1=O
inactive: Potency [1] | Potency [2] | Potency [3] | Potency [4] | Potency [5] | Potency [6]

Cc1cc(NC(=O)NCCN2CCC(O)(Cc3ccccc3)CC2)c2ccccc2n1
inactive: Potency [1] | Potency [2] | Potency [3] | Potency [4] | Potency [5] | Potency [6]

CCOC(=O)C1(CCOc2ccccc2)CCN(Cc2ccc(O)c(Cl)c2)CC1
inactive: Potency [1] | Potency [2] | Potency [3] | Potency [4] | Potency [5] | Potency [6]

CCN1CCN(Cc2ccc(NC(=O)c3ccc(C)c(Oc4ccnc5[nH]ccc45)c3)cc2C(F)(F)F)CC1
inactive: Potency [1] | Potency [2] | Potency [3] | Potency [4] | Potency [5] | Potency [6]

Cc1ccnc(NC(=O)C(C)c2cccc(C(=O)c3ccccc3)c2)c1 (stereo not drawn)
inactive: Potency [1] | Potency [2] | Potency [3] | Potency [4] | Potency [5] | Potency [6]

C[C@@H]1O[C@@H](O[C@H]2[C@H](OC(=O)[C@]34CCC(C)(C)C[C@H]3C3=CCC5[C@@]6(C)C[C@H](O)[C@H](O[C@@H]7O[C@H](CO)[C@@H](O)[C@H](O)[C@H]7O)[C@](CO)(C(=O)O)C6CC[C@@]5(C)[C@]3(C)C[C@H]4O)OC[C@H](O)[C@@H]2O)[C@H](O)[C@H](O)[C@H]1O[C@@H]1OC[C@@H](O)[C@H](O[C@@H]2OC[C@](O)(CO)[C@H]2O)[C@H]1O (stereo partly drawn)
inactive: outcome [1] inactive [at 9.52 µM] | activity change, negative = inhibition [2] -2.46% [at 9.73 µM] | activity change, negative = inhibition [3] 1.03% [at 11.6 µM] | activity change, negative = thiol reactive [4] 423% [at 11.5 µM] | activity, negative = inhibition [5] 2.55% [at 11.6 µM] | redox activity (% of DA3003) [6] 8.49% [at 11.5 µM]

CCOc1cc(C(C)(C)C)ccc1C1=NC(C)(c2ccc(Cl)cc2)C(C)(c2ccc(Cl)cc2)N1C(=O)N1CCN(CCCS(C)(=O)=O)CC1 (stereo not drawn)
inactive: Potency [1] | Potency [2] | Potency [3] | Potency [4] | Potency [5] | Potency [6]
